Shiga toxin inh: A qHTS for Small Molecule Inhibitors of Shiga Toxin; Vero cells, Shiga toxin protein synthesis inhibition reporter; inhibition, % at 38.7 µM; 290,000 compounds, 9.2% hits; AID 2315, 2010; in the data active = inhibition mostly above about 28%, no sharp cut-off; inactive = mostly below about 43%; note: 0% is about no effect
Cycloheximide cs: Cycloheximide Counterscreen for Small Molecule Inhibitors of Shiga Toxin; cell reporter, cycloheximide protein synthesis inhibition counterscreen; max response, %; 300,000 compounds, 12% hits; in the data active = max response mostly above about 13%, no sharp cut-off; inactive = mostly below about 14%; note: read at 38.3 µM for the half of the compounds with a filed dose; 0% is about no effect
TbPYK inhibitor: qHTS of Trypanosoma Brucei Inhibitors | pyruvate kinase (Trypanosoma brucei), Q57TT1 | TbPYK enzyme, Kinase-Glo Plus ATP luminescence, 45 min | Potency, µM (series often up to 76.8 µM), without a hit: at the highest dose activity, negative = inhibition, hits mostly inhibitors | 410,000 compounds, 0.12% hits; note: potency is the fitted concentration of half-maximal effect; % is set by controls: 0 for no effect and ±100 for the full control effect; nearly all actives have a fitted effect of over 50% in size
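Assay buffer: 50 mM TEA pH 7.2, 100 mM KCl, 10 mM MgCl2, 0.05% BSA, 0.01% Tween-20. Pyruvate kinase from T. brucei plus substrate met compound, then ADP (130 uM final). Luminescence was read post 45 min RT.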
LmPK inh: qHTS Assay for Inhibitors of Leishmania Mexicana Pyruvate Kinase (LmPK). Potency, µM (titrated, usually from 57.5 µM), for inactives: top-dose activity change, negative = inhibition, actives largely listed as inhibitors. purified LmPK, Kinase-Glo ATP luminescence, 1 h. AID 1721, 2009. 290,000 compounds, 0.37% hits. Q27686; note: potency is the fitted concentration of half-maximal effect; % is set by controls: 0 for no effect and ±100 for the full control effect
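Purified LmPK (0.1 nM) converted ADP (0.1 mM) to ATP with PEP (0.5 mM) in imidazole buffer pH 7.2 with KCl and MgCl2, 1 h at room temperature. ATP was read by Kinase-Glo luminescence; data normalized to uninhibited and no-enzyme controls.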
RE007 growth inh: qHTS Assay for Inhibitors of the HIV-1 protein Vpr; S. pombe RE007 Vpr strain, BacTiter-Glo ATP luminescence, 24 h; Potency, µM (titrated, usually from 92.2 µM), for inactives: top-dose activity change, negative = less growth, hits mostly inhibitors; 360,000 compounds, 0.21% hits; active = well fitted falling curve with a large enough effect; inconclusive = small, poorly fitted or top-dose-only effect; inactive = no such curve, though single readings can be large or run the other way; note: potency is the fitted concentration of half-maximal effect; % is set by controls: 0 for no effect and ±100 for the full control effect; nearly all actives have a fitted effect of over 50% in size
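Fission yeast RE007 carrying one integrated HIV-1 vpr copy, seeded at OD 0.01 in PMG+AL medium with 23 nL pinned compound. Grown 24 h at 30 degrees; viability read by BacTiter-Glo luminescence after 5 min.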
FBPA Giardia inh: qHTS Assay for Inhibitors of Fructose-1,6-bisphosphate Aldolase from Giardia Lamblia | A8B2U2 | purified Giardia FBPA | Potency, µM (titrated, usually from 59.6 µM), inactives show at the highest dose activity, negative = inhibition, hits mostly inhibitors | 290,000 compounds, 0.71% hits | AID 2451, 2010; note: potency is the fitted concentration of half-maximal effect; % is set by controls: 0 for no effect and ±100 for the full control effect; nearly all actives have a fitted effect of over 55% in size
Target sequence (A8B2U2 whole entry, looked up): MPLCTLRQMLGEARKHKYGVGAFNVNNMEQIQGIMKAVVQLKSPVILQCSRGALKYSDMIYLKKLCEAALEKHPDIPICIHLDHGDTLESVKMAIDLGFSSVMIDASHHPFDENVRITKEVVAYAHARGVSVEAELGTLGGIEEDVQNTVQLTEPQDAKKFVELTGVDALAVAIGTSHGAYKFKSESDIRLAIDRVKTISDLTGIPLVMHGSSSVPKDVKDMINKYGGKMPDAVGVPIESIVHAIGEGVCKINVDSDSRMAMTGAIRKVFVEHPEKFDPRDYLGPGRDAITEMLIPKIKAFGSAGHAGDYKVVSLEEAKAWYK
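40 nM FBPA preincubated 10 min at RT with compound (up to 57.5 uM final), then substrate plus GAPDH/TPI/NAD/arsenate coupling and diaphorase/resazurin added. Fluorescence read after 20 min at RT, 525/598 nm.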
An asterisk follows results filed as active; [ ] = remark or other dose. Only a selection was taken, and hits are over-represented in it overall. Unless noted, calls come from the whole dose curve; as a rule, active = well fitted curve in the direction sought with a large enough effect; inconclusive = small, poorly fitted or top-dose-only effect, or another doubt; inactive = no such curve, though single readings can be large; an effect the other way counts as inactive or inconclusive.

Screening O=C(NCc1ccc(F)cc1)c1cc(-c2ccco2)on1 returned Shiga toxin inh 44, Cycloheximide cs 20*, TbPYK inhibitor 0%, LmPK inh 4%, RE007 growth inh 5% and FBPA Giardia inh 7%.
For O=C(C1CCN(Cc2nc(-c3ccc(Cl)cc3)no2)CC1)N1CCOCC1 the results were Shiga toxin inh 93, Cycloheximide cs 0, TbPYK inhibitor -15%, LmPK inh -1%, RE007 growth inh -5% and FBPA Giardia inh 4%.
O=C(Cc1ccc(Cl)cc1)Nc1nc2ccccc2[nH]1 was read as Shiga toxin inh 7, Cycloheximide cs -1, TbPYK inhibitor 1%, LmPK inh 5%, RE007 growth inh -3% and FBPA Giardia inh 0%.
O=C(N/N=C1/C[C@@H](O)[C@@H](O)[C@@H]2[C@@H]3C(=O)N(Cc4ccc5c(c4)OCO5)C(=O)[C@H]3CC[C@H]12)OCc1ccccc1 was read as FBPA Giardia inh 5%[12.9 µM].
`CC(C)(C)[C@@H]1CCC(=O)N(CC[C@H](N=[N+]=[N-])c2ccccc2)CC1` gave Shiga toxin inh 33*, Cycloheximide cs 13*, TbPYK inhibitor -3%, LmPK inh -5%, RE007 growth inh -5% and FBPA Giardia inh -7%.
Screening CN(C)Cc1c(O)ccc2c(-c3ccccc3)cc(=O)oc12 returned Shiga toxin inh -13, Cycloheximide cs -5, TbPYK inhibitor 2%, LmPK inh 3%, RE007 growth inh 8% and FBPA Giardia inh 0%.
O=C(NNC(=O)c1cccc2ccccc12)c1ccc2c(c1)OCO2 was read as Shiga toxin inh 50*, Cycloheximide cs 24*, TbPYK inhibitor -1%, LmPK inh 2%, RE007 growth inh 11% and FBPA Giardia inh 2%.
Cc1ccc(Nc2nc3ccccc3c(=O)[nH]2)cc1C was read as Shiga toxin inh 36*, Cycloheximide cs 37*, TbPYK inhibitor 1%, LmPK inh 3%, RE007 growth inh 13% and FBPA Giardia inh 4%.
Screening CC1(C)CC(=O)C(C=NCCN2CCN(C3CC(=O)N(c4ccc(Cl)c(Cl)c4)C3=O)CC2)=C(O)C1 (configuration not stated) returned Shiga toxin inh -11, Cycloheximide cs 2, TbPYK inhibitor 5%, LmPK inh 4%, RE007 growth inh 10µM* and FBPA Giardia inh 1%.
Cc1nc2cc(-c3ccc(F)cc3)[nH]n2c(=O)c1C was read as Shiga toxin inh 84*, Cycloheximide cs 32*, TbPYK inhibitor -2%, LmPK inh -9%, RE007 growth inh 7% and FBPA Giardia inh -11%.
COc1cccc(-c2nn(C)c3sc(C(=O)NCc4ccc(C)o4)cc23)c1 was read as Shiga toxin inh 28, Cycloheximide cs 23*, TbPYK inhibitor -1%, LmPK inh -2%, RE007 growth inh -13% and FBPA Giardia inh -13%.
Screening CCN1C(C)=C(C(=O)OC)C(c2ccccc2)N2C(=O)[C@](O)(C(=O)OC)CC(C(C)=O)=C12 (some centres not stated) returned FBPA Giardia inh 1%[12.9 µM].
Screening FC(F)(F)c1ccccc1NC(=S)N/N=C1\CC2CC=CC12 (configuration not stated) returned Shiga toxin inh 77*, Cycloheximide cs 23*, TbPYK inhibitor -15%, LmPK inh 1%, RE007 growth inh 11% and FBPA Giardia inh -19%.
For O=C(Nc1cccnc1)c1ccc(COc2ccccc2Cl)o1 the results were Shiga toxin inh -5, Cycloheximide cs 10, TbPYK inhibitor 3%, LmPK inh -2%, RE007 growth inh -5% and FBPA Giardia inh 3%.
`CCOc1nc(-c2ccccc2)ccc1-c1noc(-c2ccncc2)n1` gave Shiga toxin inh 9, Cycloheximide cs 2, TbPYK inhibitor -2%, LmPK inh 3%, RE007 growth inh 13% and FBPA Giardia inh 19%.
CCc1nc2ccc(C(=O)NCc3ccc4c(c3)OCO4)cn2c1N(C)Cc1cccs1 was read as TbPYK inhibitor -6% and RE007 growth inh -13%.
`Cc1ncoc1C(=O)Nc1ccc(Oc2ccccc2)cc1` gave Shiga toxin inh 153*, Cycloheximide cs 54*, TbPYK inhibitor -10%, LmPK inh -16%, RE007 growth inh 0% and FBPA Giardia inh -1%.
`CN(C)c1ccc(-c2nc3ccccn3c2/N=C/c2ccc(Br)cc2)cc1` gave Shiga toxin inh 80, Cycloheximide cs 46*, TbPYK inhibitor -21%, LmPK inh -6%, RE007 growth inh inconclusive and FBPA Giardia inh -17%.
CC(C)(C)c1ccc(/C=C2\SC(=O)N(CCNC(=O)c3cccc(S(=O)(=O)N4CCOCC4)c3)C2=O)cc1 was read as Shiga toxin inh 131*, Cycloheximide cs 69*, TbPYK inhibitor -8%, LmPK inh -2%, RE007 growth inh 3% and FBPA Giardia inh -5%.
Cc1ccc(NC(=O)c2snnc2C)cc1Cl was read as Shiga toxin inh 26, Cycloheximide cs 12*, TbPYK inhibitor 6%, LmPK inh -5%, RE007 growth inh -12% and FBPA Giardia inh -1%.
`COC(=O)[C@@]1(Cc2ccc(OC)cc2)[C@H]2c3cc(C(=O)N(C)C)n(CCN4CNCC4=O)c3C[C@H]2CN1C(=O)c1ccccc1` gave FBPA Giardia inh 3%.
Screening COc1cc(Cl)c(C)cc1Nc1ncnc2c1nc1n2CCCC1 returned TbPYK inhibitor 4%.
For COc1ccc2nc3ccccc3nc2c1N the results were Shiga toxin inh 159*, Cycloheximide cs 49*, TbPYK inhibitor -16%, LmPK inh inconclusive, RE007 growth inh inconclusive and FBPA Giardia inh -11%.
For O=C(c1ccc(Cl)cc1)n1nc(-c2ccco2)nc1NCc1cccs1 the results were TbPYK inhibitor 1%.
Screening Cc1ccc(-c2cn3ccc(C)cc3n2)cc1 returned TbPYK inhibitor -8%.
`Cc1nc(N/N=C\c2ccc3c(c2)OCO3)sc1C` gave Cycloheximide cs 29*, TbPYK inhibitor -13%, LmPK inh 9%, RE007 growth inh -8% and FBPA Giardia inh 3%.
For CCN(CC)c1ccc(C=Nc2ccc(C)cc2C)c(O)c1 the results were Shiga toxin inh 19, Cycloheximide cs 8, TbPYK inhibitor -26%, LmPK inh 0%, RE007 growth inh 0% and FBPA Giardia inh -23%.
Screening CC(C)c1ccc(C2CC(c3ccc(Br)cc3)=NN2C(N)=S)cc1 (configuration not stated) returned Shiga toxin inh active, Cycloheximide cs 19, TbPYK inhibitor 5%, LmPK inh 1%, RE007 growth inh -2% and FBPA Giardia inh 1%.
O=C(COc1ccc(Cl)cc1)NCc1nnc(SCC(=O)Nc2ccccc2F)o1 was read as Shiga toxin inh -2, Cycloheximide cs -1, TbPYK inhibitor -19%, LmPK inh 0%, RE007 growth inh 1% and FBPA Giardia inh -2%.

High-throughput results from PubChem.
